Screening results (PubChem)
Pf Dd2 inh – inhibitors of Plasmodium falciparum Dd2 growth | P. falciparum Dd2 growth, SYBR Green, 72 h; hits give low values | activity change, % at 10 µM | 2.3% of 94,000 active | AID 1159554; in the data active = activity change below about -80%
C diff HTS – blocks growth of Clostridium difficile | Clostridium difficile clinical isolate growth, OD600, 24 h; hits give low values | growth activity, negative = inhibition, % at 16 µg/mL (by protocol) | 0.25% of 86,000 active | AID 1259249;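 active = mean growth activity at or below -80% and every replicate also at or below -80%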
Hits are given with their value; – = inactive; ? = inconclusive; · = no result shown; ! = a repeat was not active. The list is not random: actives were taken first. Their share in the collection is about 2.3%.

SMILES | Pf Dd2 inh | C diff HTS
COc1ccc(S(=O)(=O)Nc2ccc3c(c2)C(=O)N([C@@H](C)CO)C[C@H](C)[C@@H](CN(C)Cc2ccc(Cl)c(Cl)c2)OCCCC[C@@H](C)O3)cc1 | -91.1 | –
C[C@H](C(=O)N(C)C[C@H]1OCc2ccccc2-c2c(n(C)c3ccccc23)C(=O)N([C@@H](C)CO)C[C@H]1C)c1ccccc1 | – | –
Cc1ccc(S(=O)(=O)N(C)C[C@@H]2OCCCC[C@H](C)Oc3ccc(NC(=O)Nc4ccc5c(c4)OCO5)cc3C(=O)N([C@H](C)CO)C[C@@H]2C)cc1 | – | ·
C[C@H](CO)N1C[C@H](C)[C@@H](CN(C)Cc2ccc(C(=O)Nc3ccccc3N)cc2)Oc2c(NC(=O)Nc3ccc(F)cc3)cccc2C1=O | -85 | –
COc1cccc(-c2ccc3c(c2)[C@@H]2[C@@H](CCN2C(=O)C2CCCC2)[C@@H](CO)N3)c1 | – | –
C[C@@H]1CN([C@@H](C)CO)S(=O)(=O)c2ccc(/C=C/c3ccccc3)cc2O[C@@H]1CN(C)C(=O)Nc1ccc(F)cc1 | -89 | –
O=C(C[C@@H]1C=C[C@H](NC(=O)Nc2ccc3c(c2)OCO3)[C@@H](CO)O1)NCc1ccc(F)cc1 | – | –
COc1cccc(CN2[C@@H]3CNC[C@H]2C3c2ccc(/C=C/c3ccccc3)cc2)c1 (stereo partly drawn) | – | –
CO[C@@H]1CN(C)C(=O)c2cc(NC(C)=O)ccc2OC[C@H](C)N(Cc2ccncc2)C[C@H]1C | – | ·
C/C=C/c1ccc([C@H]2[C@@H](CO)N(CC3CCCCC3)[C@@H]2CNC(C)C)cc1 | -94 | –
COc1ccccc1-c1ccc(C2[C@@H]3CN(Cc4cccc(F)c4)C[C@H]2N3)cc1 (stereo partly drawn) | – | -90!
O=S(=O)(c1cccs1)N1CCCCN2[C@H](CO)[C@H](c3ccc(C4=CCCCC4)cc3)[C@H]2C1 | – | –
COCC(=O)Nc1ccc2c(c1)C(=O)N(C)C[C@@H](OC)[C@@H](C)CN(Cc1cccc(F)c1)[C@H](C)CO2 | – | ·
C/C=C/c1ccc([C@H]2[C@@H](CO)N(CC3CC3)[C@@H]2CNC(=O)NC(C)C)cc1 | – | –
C/C=C/c1ccc([C@H]2[C@@H](CO)N(S(C)(=O)=O)C23CN(C(=O)CC)C3)cc1 | – | –
O=C(Nc1ccccc1)N1CCCCN2[C@H](C1)[C@H](c1ccc(C#Cc3ccccc3)cc1)[C@@H]2CO | – | –
CO[C@H]1CN(C)C(=O)c2cc(NC(=O)C3CCC3)ccc2OC[C@@H](C)N(Cc2cccnc2)C[C@@H]1C | – | ·
COc1cc(CN2CC3(CCN(C(=O)Nc4c(C)noc4C)CC3)c3c([nH]c4cc(OC)ccc34)[C@@H]2CO)cc(OC)c1 | – | –
C[C@@H]1CN([C@H](C)CO)C(=O)Cc2cc(NC(=O)Cn3cnnn3)ccc2O[C@H]1CN(C)C(=O)NC1CCCCC1 | – | –
CNC[C@H]1Oc2ccc(NC(=O)NC3CCCCC3)cc2CC(=O)N([C@@H](C)CO)C[C@@H]1C | – | –
CCCN(C)C[C@@H]1Oc2cc(C#Cc3ccccc3OC)ccc2S(=O)(=O)N([C@H](C)CO)C[C@@H]1C | -84 | –
CCCC(=O)N1CC2(C1)CN(Cc1cccnc1)[C@H](CO)c1[nH]c3cc(OC)ccc3c12 | – | –
C[C@@H]1CN([C@@H](C)CO)C(=O)Cc2cc(NS(=O)(=O)c3ccc(Cl)cc3)ccc2O[C@H]1CN(C)C(=O)Nc1ccc2c(c1)OCO2 | – | ·
CN1C(=O)c2cc(NC(=O)c3ccccc3F)ccc2OC[C@@H]2O[C@H](CC(=O)NCc3ccc4c(c3)OCO4)CC[C@H]21 | – | –
O=C(C[C@@H]1C[C@@H]2c3cc(NC(=O)Nc4ccc(C(F)(F)F)cc4)ccc3O[C@@H]2[C@H](CO)O1)NCCc1ccccc1 | – | –
SMILES | Pf Dd2 inh | C diff HTS
C/C=C/c1ccc([C@H]2[C@@H](CO)N(CC3CCCC3)[C@@H]2CNC(=O)NC(C)C)cc1 | -94 | –
COc1ccc2c3c([nH]c2c1)[C@H](CO)N(Cc1ccc(Cl)cc1)CC31CCN(C(=O)CN(C)C)CC1 | ? | –
C[C@H]1CN([C@@H](C)CO)C(=O)c2cccc(NC(=O)Nc3ccc(F)cc3)c2O[C@H]1CN(C)Cc1ccc(C(=O)Nc2ccccc2N)cc1 | – | –
COc1ccc(NC(=O)N(C)C[C@@H]2OCCCC[C@@H](C)Oc3ccc(NC(=O)Cc4ccccc4)cc3C(=O)N([C@@H](C)CO)C[C@@H]2C)cc1 | – | –
C[C@@H]1CN([C@H](C)CO)C(=O)c2cccc(NC(=O)C3CC3)c2O[C@H]1CN(C)C(=O)Nc1ccc(C(F)(F)F)cc1 | – | –
CCCNC(=O)[C@H]1[C@H](CO)[C@H]2Cn3c(ccc(-c4ccccc4OC)c3=O)[C@H]2N1S(C)(=O)=O | – | –
C[C@@H]1CCCCO[C@H](CN(C)C(=O)Nc2ccc(F)cc2)[C@@H](C)CN([C@H](C)CO)C(=O)c2cc(NS(=O)(=O)c3cccs3)ccc2O1 | – | –
Cc1ccc(S(=O)(=O)Nc2ccc3c(c2)CC(=O)N([C@H](C)CO)C[C@@H](C)[C@@H](CN(C)Cc2ccc(C(=O)Nc4ccccc4N)cc2)O3)cc1 | -86 | –
C[C@@H]1CN([C@@H](C)CO)S(=O)(=O)c2ccc(C#Cc3ccccc3)cc2O[C@H]1CN(C)S(=O)(=O)c1cn(C)cn1 | – | –
CCC(=O)N1C[C@H](C)[C@@H](OC)CN(C)C(=O)c2ccc(NC(=O)NC(C)C)cc2OC[C@H]1C | – | ·
CCCN(C)C[C@H]1OCCCC[C@@H](C)Oc2ccc(NS(=O)(=O)c3ccc(Cl)cc3)cc2C(=O)N([C@H](C)CO)C[C@@H]1C | – | –
C[C@@H]1CCCCO[C@H](CN(C)C(=O)Nc2ccc(F)cc2)[C@H](C)CN([C@@H](C)CO)C(=O)c2cc(NS(=O)(=O)c3cccs3)ccc2O1 | -85 | –
COc1cccc(C#Cc2ccc3c(c2)O[C@H](CN(C)S(=O)(=O)c2ccccc2F)[C@H](C)CN([C@H](C)CO)S3(=O)=O)c1 | – | –
COc1ccc(CN2CC3(C2)CN(Cc2ccc4c(c2)OCO4)[C@@H](CO)c2[nH]c4cc(OC)ccc4c23)cc1 | -84 | –
C[C@@H]1CN([C@@H](C)CO)C(=O)c2cc(NC(=O)NC3CCCCC3)ccc2O[C@@H](C)CCCCO[C@@H]1CN(C)S(=O)(=O)c1cccs1 | -89 | –
C[C@H]1CN([C@@H](C)CO)C(=O)c2c(c3ccccc3n2C)-c2ccccc2CO[C@H]1CN(C)C(=O)Nc1ccc(-c2ccccc2)cc1 | -89 | –
Cc1ccc(S(=O)(=O)Nc2ccc3c(c2)C(=O)N([C@H](C)CO)C[C@@H](C)[C@H](CN(C)C(=O)Nc2cccc4ccccc24)OCCCC[C@@H](C)O3)cc1 | – | –
C/C=C/c1ccc2c(c1)[C@H]1[C@H](CCN1S(=O)(=O)c1cccc(F)c1)[C@@H](CO)N2 | -93.0 | –
CCCC(=O)Nc1ccc2c(c1)C(=O)N(C)[C@H]1CC[C@H](CC(=O)OC)O[C@@H]1CO2 | – | –
COc1ccccc1-c1ccc(C2[C@@H]3CN(Cc4nccs4)C[C@H]2N3)cc1 (stereo partly drawn) | – | –
COc1ccc(CN2CC3(C2)CN(Cc2ccc4c(c2)OCO4)[C@H](CO)c2[nH]c4cc(OC)ccc4c23)cc1 | -87 | –
COc1ccc(S(=O)(=O)N2CCC3(CC2)CN(C(=O)CN(C)C)[C@@H](CO)c2c3c3ccc(OC)cc3n2C)cc1 | -88 | –
